The record followed here is PubChem BioAssay AID504773 (Broad Institute, 2011).

Entries with a potency or affinity are not part of this list. The source made the active and inactive calls.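 The calls were made as follows: active = polarization signal falls with dose and the fitted half-maximal concentration is at or below ten times the sample's top valid dose; inconclusive = flat curve at 30 to 70% inhibition, or poor fit; inactive = signal rises, flat within 30%, or potency beyond limit.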

This assay deals with Golgi-associated PDZ and coiled-coil motif-containing protein (Homo sapiens) (UniProt Q9HD26). Kind of assay: CAL PDZ peptide-binding inhibitors, dose response, biochemical, fluorescence polarization, Cerulean-tagged CAL PDZ, cherry-picks (AID 504773). The conditions noted are these: 1 h; series mostly up to 50 µM. Background: Fluorescence polarisation rises when a labelled molecule tumbles more slowly, as on binding a larger partner.
`c1ccc(CNc2nc(NCc3ccccc3)c3ccccc3n2)cc1`: the call was inactive.
With `CC(=Nc1ccccc1O)c1sc2ccccc2c1O`, the outcome was inactive.
In the case of `Cc1cc(C)c(S(=O)(=O)NCc2ccc3c(c2)OCO3)c(C)c1` it was “inactive”; in that of `CC(C)Oc1ccc(C(=O)Nc2ccc(S(=O)(=O)N3CCN(C)CC3)cc2)cc1`, “inactive”.
Consider `COc1cc(C(=O)ON=C2C(C)=CC(=O)C=C2C)cc(OC)c1OC`, for which the call was inactive.
Consider `O=C(NCc1ccccn1)Nc1ccc(F)c(Cl)c1`, for which the molecule was called inactive.
On to `CCOC(=O)/C=C/C(=O)OCC(=O)Nc1ccc([N+](=O)[O-])cc1`, for which the call was inactive.
On to `CC(C)OCCCNC(=O)C1CC(=O)N(CCc2ccc(F)cc2)C1` (configuration not stated), for which the molecule was called inactive.
Take `S=C(NCCc1ccccc1)NC1CCC(NC(=S)NCCc2ccccc2)CC1` (configuration not stated): the call was inactive.
The value for `CCN(CCCn1c(=S)[nH]c2ccc(N3CCOCC3)cc2c1=O)c1ccccc1` was “inactive”.
Regarding `COCC(=O)Nc1ccc2nc3n(c(=O)c2c1)CCCCC3`, the molecule was called inactive.
In the case of `Cc1ccc(CN(Cc2cccnc2)C(=S)Nc2cccc(Cl)c2C)cc1` it was “inactive”; in that of `COc1ccc(C2/C(=C(/O)c3ccc(C)cc3)C(=O)C(=O)N2C)c(OC)c1` (configuration not stated), “inactive”.
In the case of `COC(=O)CN1C(=O)C(O)=C(C(C)=O)C1c1ccc([N+](=O)[O-])cc1` (configuration not stated), the call was inactive.
As to `Cc1ccc2cc(C#N)c(N3CCCN(S(=O)(=O)c4ccccc4)CC3)nc2c1`, the call was inactive.
The value for `O=C(COC(=O)c1cccc(O)c1)NC(=O)Cc1ccccc1` was “inactive”; that for `COc1cc(OC)cc(C(=O)N[C@H](C(=O)Nc2nc3ccc(S(C)(=O)=O)cc3s2)C(C)C)c1` was “inactive”.
Consider `CCNS(=O)(=O)c1ccc(CCC(=O)N2CCCC2)cc1`, for which the molecule was called inactive.
In the case of `COc1cc(C2NC(=O)NC(C)=C2C(=O)OC2CCCCC2)cc(Br)c1O` (configuration not stated) it was “inactive”.
As to `CN(C)CCNC(=O)COc1cccc2c1OC(C)(C)C2`, the molecule was called inactive.
The value for `Cc1ccc2nc(CSc3nnc(-c4ccncc4)n3C)cc(=O)n2c1` was “inactive”; that for `O=C(C=Cc1ccccc1)c1cc(Br)ccc1O` was “inactive”; that for `O=C(O)c1[nH]c2ccccc2c1C(c1ccccc1)c1c(C(=O)O)[nH]c2ccccc12` was “inactive”.
The value for `O=C(NCCCn1ccnc1)c1ccccc1F` was “inactive”; that for `CCCCNC(=S)NNc1c(Cl)cc(Cl)cc1Cl` was “inactive”; that for `CSc1ccccc1NC(=O)C1CC(c2c(F)cccc2Cl)=NO1` (configuration not stated) was “inactive”.
In the case of `O=C1CSC(=Nc2ccccc2Cl)N1` it was “inactive”.
For the molecule `CC1CCCN(C(=O)Cc2cccc3ccccc23)C1` (configuration not stated), the result was inactive.
In the case of `CCOC(=O)C1=C(C)OC(N)=C(C#N)C1c1cccc(C)c1` (configuration not stated) it was “inactive”; in that of `CC1CCN(C(=O)COC(=O)c2cccs2)CC1`, “inactive”; in that of `COc1ccccc1C(=O)Nc1ccc2c(c1)CN(C(=O)CSC)CC2`, “inactive”.
In the case of `O=C(NCc1cccs1)c1cccn2c(=O)c3sccc3nc12` it was “inactive”; in that of `COc1ccccc1NC(=O)N(c1c(N)n(Cc2ccccc2)c(=O)[nH]c1=O)C1CCCC1`, “inactive”; in that of `CC(=O)Nc1sc2c(c1C(c1ccccn1)N1CCN(C)CC1)CCCC2` (configuration not stated), “inactive”.
The value for `CN(C)C1(CNC(=O)C2CCC(=O)N(CCc3ccc(Cl)cc3)C2)CCCCC1` (configuration not stated) was “inactive”.
As to `COc1ccc(Nc2cccccc2=O)cc1`, the call was inactive.
The value for `CC1=C(C#N)C(Nc2ccc(Cl)cn2)(C(F)(F)F)C(=O)N1` (configuration not stated) was “inactive”.
